Source: the supplement of paper PMC11417369
± gives the standard deviation of the averaged measurements. Whole data set: some 25,000 sequences, median “ln(normalized median fluorescence intensity)” near 10, cut for the highest 2% near 12. What follows is part of a selection rich in the highest values, with near analogues and random picks from the rest.

system: PfAP2-G AP2 domain (GST-tagged); assay: gcPBM binding intensity (ln(normalized median fluorescence intensity)); higher = stronger DNA binding
In short: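 Binding of GST-tagged P. falciparum DNA-binding domains, expressed in E. coli and used at about 25 μg on average, was carried out for 1 h in 1× PBS containing 1% milk, 0.2 mg/ml BSA, 0.5% salmon testes DNA and 0.03% Triton X-100. The target was an Agilent 4 × 180k array of primer-extended double-stranded 36-bp intergenic genomic probes plus negative controls, read with Alexa488 anti-GST antibody at 488 nm. Binding intensity is the highest Masliner-normalised natural-log median intensity across replicate spots of either probe orientation.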

Row | Sequence | gcPBM binding intensity (ln)
1 | ATTTTGTTATTATATATATATATATATATATATATA [XGTACX_negctrl_site590] | 9.89 ± 0.49
2 | TACAGATAAATATACATACATATATATATATATATA [XGTACX_negctrl_site182] | 9.86 ± 0.42
3 | ATAATAAACATATATGTACACACATATACATATATA [CACACA_site8924] | 11.3 ± 0.94
4 | TTTTTTTTTTTTGGTAGTACATAAATATTTTATGGA [XGTACX_site6851] | 12 ± 1.7
5 | AATTGAAAAAGAAATTGTACATTTTATTTTTATTAT [XGTACX_site1973] | 10.9 ± 0.42
6 | TAAAAATGGGAGGGGTGTACTACACAATAAAATTAT [XGTACX_site5641] | 11.6 ± 0.95
7 | ATATATATATATATATGTACTCATATTTTATTATTT [XGTACX_site898] | 11.4 ± 0.94
8 | CGGCACATTCTATATACACACATATAAATATATACA [CACACA_site566] | 9.97 ± 0.042
9 | AAATATAAAAGTATATGTACATATATATATATATAT [XGTACX_site7446] | 11.2 ± 0.64
10 | ATATATTAAAACCTAGTGCATTTGTACATATTTCAA | 11 ± 0.52
11 | ATTAAAATAATACGTACACACATGTATAATACATAT [CACACA_site1005] | 11.5 ± 0.91
12 | TAATTTATAAATATAATATTTATGTATATGATGTTT [CACACA_negctrl_site464] | 9.795 ± 0.078
13 | ATATACATATAGGATGCACACATAATTCAAATACAA [CACACA_site8120] | 10.1 ± 0.22
14 | ATACGAAAAAAAAAAAGTACACAAAAATATCTACAT [XGTACX_site2051] | 11.7 ± 1.1
15 | CAAAAATAATTTAGGTGTACAAATTTGACAAAAAAA [XGTACX_site188] | 11.7 ± 0.59
16 | ACATATATATATATGTGTACATATTTATACAACAAT [XGTACX_site6660] | 11.6 ± 0.78
17 | TACACAAAACATAAAAGTACATAATAATAAAGTTAA [XGTACX_site8872] | 11.3 ± 0.6
18 | TTTTTATAAAAATTATTAAAAAAATTATTTATAGCT [CACACA_negctrl_site265] | 9.54 ± 0.12
19 | TTTGAAATAAAAAGGTGTACACTCGATTAATAAATA [XGTACX_site6943] | 11.8 ± 0.98
20 | ACGGGCGACACATAAGTGCGCAAAAAAAAAAAAATA [GTGCAC_site9688] | 10.4 ± 0.46
21 | TAAATTATATTATGCACACTTAAAAATATATTTAAC [CACACA_site3512] | 10.07 ± 0.085
22 | ACATATAATATAAAGTGTACAAGAAAATAAAAATAA [XGTACX_site1273] | 11.3 ± 0.77
23 | ATATAAGAACAAAATTGTACATAAATATTTATATAA [XGTACX_site7404] | 10.8 ± 0.54

Row | Sequence | gcPBM binding intensity (ln)
24 | AAAAGAAAAGAGAGGAGTACAAAATATAATTATCTA [XGTACX_site5172] | 11.3 ± 0.76
25 | TGTCTGTGCGGGTGTACACATTTCATATTACCCAAT [CACACA_site5593] | 11.8 ± 0.98
26 | ATAAGTAATATAATATGTACATATATATATATATAT [XGTACX_site3818] | 11.2 ± 0.5
27 | AGCGTATTATACTGACGTACATTTTATGTAACTCCA [XGTACX_site2715] | 11.4 ± 1.1
28 | TAAAATATAAGACACACACACATATATTTATATATC [CACACA_site6248] | 9.96 ± 0.099
29 | AATAAAATAATAGGCACACATATATATATATATTAT [CACACA_site273] | 10.1 ± 0.26
30 | AATTTTTCATCAAGTTGTACAATTATTTGTTTGTTT [XGTACX_site3113] | 11.3 ± 0.73
31 | ATATAATAGAAGTGTACACACATATTTATGTCTGTA [CACACA_site3121] | 11.5 ± 0.74
32 | TACATATTTTTTATGTGTACATATTTTTTATGTGTG [XGTACX_site444] | 11.5 ± 0.68
33 | ATTTATATTTAATATACACACATTATTTTTTTATAT [CACACA_site574] | 9.955 ± 0.021
34 | TACAAATTAATATGTACACACAAATATAAATATGTA [CACACA_site7016] | 11.5 ± 0.98
35 | TATATATATTATATATGTACATATATTTTTTTTTTT [XGTACX_site127] | 11.2 ± 0.81
36 | AAAATTTAAATAGGAAGTACGTTCACTAAGAAAATA [XGTACX_site6546] | 11 ± 0.57
37 | TATGTTCCGAAGGTTGTACACACATAGAAATATACA [CACACA_site9285] | 11.6 ± 0.8
38 | ATAAAGTATATTATATGTACATATATATATTATATA [XGTACX_site1345] | 11.1 ± 0.52
39 | TCTTTTGAACAAATTTGTACGTATATAAAAATATTT [XGTACX_site6547] | 11.4 ± 0.71
40 | ATATATTTATATAGGTGTACATATTTTGCTATTCAA [XGTACX_site5199] | 11.6 ± 0.77
41 | TAAAAAAACATATATTGTACGGAGATAATAATTTTT [XGTACX_site2946] | 10.6 ± 0.31
42 | AAAAAAAAAAAAAAAAGTACACAAATAGATTTATAT [XGTACX_site3727] | 11.6 ± 0.88
43 | ATCCTTTATTTTTTTTGTACATAAAAATAACTCGAG [XGTACX_site3885] | 11.1 ± 0.62
44 | TATAATAATAATTATTGTACGATTAGGTTAATTCAT [XGTACX_site1984] | 11.1 ± 0.7
45 | AAAAAAAAAAAAAAAAGTACACAAATTTTAAAAATT [XGTACX_site3006] | 11.6 ± 0.88
46 | GGTCTTATTTTTAGTAGTACAAATATAATATACATA [XGTACX_site6483] | 11.4 ± 0.83
